# Data from PubChem BioAssay AID504357 (The Scripps Research Institute Molecular Screening Center, 2011).
# Out of some 340,000 compounds screened, about 700 (0.21%) were called active. Shown is part of a subset that was picked to be rich in actives. Values without a mark were called inactive. Cut-off read from the data, not from the text of the source: active = inhibition above about 22% (passing the limit was not always enough); inactive = the rest.
# Target: Mu-type opioid receptor (Homo sapiens) + Delta-type opioid receptor (Homo sapiens) (UniProt P35372+P41143)
# Sequence (P35372 whole entry, looked up): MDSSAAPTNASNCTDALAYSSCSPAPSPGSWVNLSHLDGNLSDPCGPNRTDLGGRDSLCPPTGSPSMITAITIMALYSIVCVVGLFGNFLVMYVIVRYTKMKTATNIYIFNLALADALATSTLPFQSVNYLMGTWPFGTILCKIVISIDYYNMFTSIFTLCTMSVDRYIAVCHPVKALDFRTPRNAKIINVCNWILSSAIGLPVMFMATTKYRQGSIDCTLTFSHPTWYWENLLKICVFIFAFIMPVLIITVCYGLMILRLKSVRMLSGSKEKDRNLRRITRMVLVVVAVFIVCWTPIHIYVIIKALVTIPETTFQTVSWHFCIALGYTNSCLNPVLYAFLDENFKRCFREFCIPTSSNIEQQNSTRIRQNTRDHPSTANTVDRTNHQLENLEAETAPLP
# Sequence (P41143 whole entry, looked up): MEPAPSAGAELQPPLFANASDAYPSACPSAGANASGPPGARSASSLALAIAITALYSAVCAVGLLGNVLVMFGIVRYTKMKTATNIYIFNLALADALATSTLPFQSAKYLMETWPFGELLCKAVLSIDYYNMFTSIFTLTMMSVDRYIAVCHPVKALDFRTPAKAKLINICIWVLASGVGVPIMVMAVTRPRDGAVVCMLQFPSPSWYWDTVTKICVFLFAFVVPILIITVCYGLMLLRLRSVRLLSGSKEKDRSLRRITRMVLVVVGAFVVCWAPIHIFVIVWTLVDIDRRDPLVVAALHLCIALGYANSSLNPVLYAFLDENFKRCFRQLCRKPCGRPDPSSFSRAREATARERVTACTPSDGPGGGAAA
# Assay: OPRM1-OPRD1 heterodimer inverse agonism – cell-based, luminescence, primary screen (AID 504357);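 note: 0% = cells with DMSO and 100% = wells without cells with DMSO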
# Details: cell-based MOR-DOR heterodimer luminescence, at 9.3 µM, active compounds read high
row,SMILES,inhibition
1,CSCCC(NC(=O)COc1ccccc1)C(=O)OCCOc1ccc(Br)cc1 (stereo unspecified),-28.3%
2,CC(C)c1ccc(S(=O)(=O)N2CCN(C(=O)c3ccc(N4CCCC4)c([N+](=O)[O-])c3)CC2)cc1,19.3%
3,CCC1Nc2ncnc(N3CCN(c4ccccc4)CC3)c2N(Cc2ccc(Cl)cc2)C1=O (stereo unspecified),72.3% (active)
4,Cc1cc(NC(=O)CN2CCC(O)(c3cccc(F)c3)CC2)no1,10.8%
5,CC(c1ccco1)N(C(=O)c1ccc(S(=O)(=O)N2CCCCC2)cc1)c1ccccn1 (stereo unspecified),13.7%
6,O=C1C(=O)N(c2ccccc2)c2ccccc21,47.8% (active)
7,Cc1ccc2c(c1)C(O)(CC(=O)c1cccc(-n3cccc3)c1)C(=O)N2 (stereo unspecified),17.9%
8,CN(C)c1cc(N)c2ccccc2n1 (tested in a mixture with another compound),9.35%
9,CC1CCCC(N2CCN(C(=O)c3ccc(F)cc3)CC2)C1 (stereo unspecified),1.43%
10,NS(=O)(=O)c1ccc(N=Nc2c(O)[nH]c3ccc(Br)cc23)cc1,16.9%
11,CCc1c(Nc2ccccc2C)nc(N)[nH]c1=O,0.05%
12,CCOc1cc(NS(=O)(=O)c2ccc(OC)cc2)c(OCC)cc1NC(C)=O,-4.39%
13,Cn1c(=S)sc2ccc3ccccc3c21,-28.3%
14,CN(/N=C/c1ccccc1)C(=S)c1ccccc1,-3.87%
15,CC(CC(=O)N1CCN(c2ccccc2)CC1)S(=O)(=O)c1ccc2c(c1)NC(=O)CS2 (stereo unspecified),4.28%
16,O=C(CCc1[nH]c2ccccc2c1Sc1ccccc1)N(CCO)CCO,8.56%
17,COc1ccc(NC(=O)c2cccc3c2C(=O)N(CC2CCCO2)C3)cc1OC (stereo unspecified),16.3%
18,Cc1cccc(C)c1Nc1c(-c2ccccc2O)nc2ncccn12,5.45%
19,CC1CN(S(=O)(=O)c2ccc(C(=O)NN3CCN(C)CC3)cc2)CC(C)O1 (stereo unspecified),-5.71%
20,CCOC(=O)c1c(-n2cnnn2)sc(C)c1C,18.6%
21,Cc1ccc(NC(=O)CN2CCCCC2)c2c1CC(C)(C)O2,-2.22%
22,COc1ccc(NC(=O)CSc2nnc(Cc3ccccc3)c(=O)n2N)cc1,4.15%
23,CSCCC(NC(=O)COc1ccccc1)C(=O)OCC(=O)c1cc2ccccc2o1 (stereo unspecified),68.4% (active)

row,SMILES,inhibition
1,CC(C)NC(=O)CSc1nnc(COc2ccccc2Cl)o1,16.3%
2,O=C(CC(=O)c1cccnc1)c1ccccc1,13.2%
3,CN(C)/C=C1/Nc2ccccc2C1=O,34.7% (active)
4,COCC(C)OC(=O)c1c(N)n(CCCN2CCOCC2)c2nc3ccccc3nc12 (stereo unspecified),10.3%
5,CC(C)OC(=O)CN1CCN(c2ccc(Cl)cc2)CC1,-2.26%
6,COC(=O)c1cc2occc2n1Cc1nc(-c2ccccc2C)oc1C,-3.9%
7,Cc1c(C(=O)N(Cc2ccccc2)Cc2cccnc2)cnn1-c1ccc(F)cc1,15.9%
8,Oc1ccc(N=Nc2nccs2)c(O)c1,37.2% (active)
9,Cc1nc2c(-c3ccc(F)cc3)c(C)nn2c(C)c1CCC(=O)N1CCN(c2ccccn2)CC1,8.06%
10,CC1CCCCC1NC(=O)COC(=O)Cc1ccc(Cl)cc1 (stereo unspecified),21.7%
11,CCOC(=O)c1sc(-c2cccc([N+](=O)[O-])c2)cc1N,-25.6%
12,O=C(Nc1cccc(Br)c1)C1CC(=O)N(C2CCCC2)C1 (stereo unspecified),-5.3%
13,Cc1cccc(-n2c(SCC(N)=O)nc3c(c2=O)C2(CCCCC2)Cc2ccccc2-3)c1,-5.65%
14,CCCNC(=O)N1CCN(C(=O)NCCC)CC1,-0.22%
15,CCCNC(=O)CCn1cc(-c2ccc(OC)cc2)nc1CCN,7.6%
16,O=C1NC(=O)C(CCc2ccccc2)(c2ccccc2)N1 (stereo unspecified),16.3%
17,CC(NC(=O)c1ccccc1)C(=O)Nc1ccccc1 (stereo unspecified),19.2%
18,COC(=O)C1(CCSC)NC(c2ccc(OC)cc2OC)C2C(=O)N(c3cccc(C(C)=O)c3)C(=O)C21 (stereo unspecified),15.3%
19,O=C1C(Cc2ccc(O)cc2)NC(=S)N1Cc1ccccc1 (stereo unspecified),17.3%
20,O=C(O)C(=Cc1ccccc1[N+](=O)[O-])c1ccccc1,9.45%
21,Cc1cc(O)c(C2(O)C(=O)Nc3ccccc32)cc1C (stereo unspecified),10.4%
22,CCOCCCNC(=O)C(NC(=O)Cc1c[nH]c2ccccc12)c1ccc(OC)cc1 (stereo unspecified),12.1%
23,O=C(CN1C(=O)C2C3C=CC(C3)C2C1=O)NCC1COc2ccccc2O1 (stereo unspecified),-16.6%

row,SMILES,inhibition
1,COc1ccc(NC(=O)CCn2ccnc2)c(OC)c1,9.95%
2,CCOC(=O)N1CCN(C(=O)c2ccccc2N(Cc2ccccc2)S(=O)(=O)c2ccc(OC)cc2)CC1,-2.13%
3,CCc1c(C)sc(NC(=O)OC)c1C(=O)N1CCOCC1,5.54%
4,N#C/C(=C/c1ccc(Cl)cc1)NC(=O)c1ccccc1,-2.56%
5,O=C(NNC(=O)c1ccc(Cl)cc1Cl)c1cccs1,2.42%
6,CCOC(=O)c1cccc(NC(=O)C2CCN(c3ncnc4c3nc3n4CCCCC3)CC2)c1,-0.14%
7,CN(C)/C=C1\C=C(c2ccccc2)OC1=O,5.39%
8,O=S(=O)(c1ccc(Br)cc1)n1ccc2ccccc21,-60.1%
9,CC(OC(=O)CN1C(=O)c2ccccc2C1=O)C(=O)c1ccccc1 (stereo unspecified),9.57%
10,Cc1cccc(N(C)C(=O)c2cc(S(=O)(=O)N3CCCCC3)c[nH]2)c1,-2.65%
11,COc1cc2sc(C)nc2cc1C,-8.04%
12,COC(=O)c1scc(C)c1NC(=O)CSc1ccc(Cl)cc1,0.66%
13,O=C(O)c1ccc(S(=O)(=O)N2CCOCC2)o1,-0.55%
14,COc1cc(C2C(N3C(=O)c4ccccc4C3=O)C(=O)N2c2ccc(C)c(C)c2)cc(OC)c1OC (stereo unspecified),8.56%
15,COc1cc(C(=O)OCC(=O)N(CC(C)C)C2CCS(=O)(=O)C2)ccc1OCC(C)C (stereo unspecified),12.3%
16,Cc1ccccc1NC(=O)CSC1=NCCN1,6.55%
17,CCc1noc(C)c1C(=O)N1CCN(S(=O)(=O)c2cccc(C(F)(F)F)c2)CC1,9.18%
18,CSCCC(NC(=O)COc1ccccc1)C(=O)OCc1ccc(Cl)cc1 (stereo unspecified),-17.1%
19,COc1ccc(-c2ccc(CNCCCN3CCOCC3)o2)cc1Cl,-3.74%
20,CCCS(=O)(=O)C(=C1Nc2ccccc2N1)S(=O)(=O)CCC,3.81%
21,Cc1ccc2c(c1)-c1c(ssc1=S)C(C)(C)N2C(=O)CN1C(=O)c2ccccc2C1=O,11.6%
22,Cc1ccc(CN(C(=O)c2sc3ccccc3c2Cl)C2CCS(=O)(=O)C2)cc1 (stereo unspecified),-141%
23,CCOC(=O)CN1C(=O)C(O)(CC(=O)c2ccccn2)c2ccccc21 (stereo unspecified),49.5% (active)

row,SMILES,inhibition
1,O=C(CCN1CCN(C/C=C/c2ccccc2)CC1)Nc1ccccc1Cl,1.43%
2,CC[C@]1(C(=O)OC)[C@H]2C(=O)N(Cc3ccccc3)C(=O)[C@H]2[C@H]2CN=C(SCc3ccc(Cl)cc3)N21,-1.44%
3,COc1ccccc1C(=O)NC(=O)COC(=O)c1ccco1,3.92%
4,CC(=O)Nc1ccc(S(=O)(=O)N2CCN(c3ccc([N+](=O)[O-])c(NCCN4CCOCC4)c3)CC2)cc1,4.65%
5,CCN(CCCNC(=O)C1CCN(S(=O)(=O)c2cnc[nH]2)CC1)c1ccccc1,-0.9%
6,Cc1ccc(S(=O)(=O)N2CCOCC2)cc1C(=O)NC(=S)N(Cc1ccccc1)C(C)C,20%
7,Cc1cc(C)c(S(=O)(=O)n2cc(C(C)C(N)C(=O)O)c3ccccc32)c(C)c1 (stereo unspecified),8.06%
8,OCC[C@H]1C[C@H](O)[C@@H](O)[C@]2(CCCCO2)O1,1.27%
9,CC(C)(C)c1nnc(NC(=O)C2c3ccccc3Oc3ccccc32)s1,-37%
10,COc1cccc(-c2ccc(C#N)c(SCC(=O)NCCc3ccc(Cl)cc3)n2)c1,-45.6%
11,O=C1c2ccccc2C(=O)N1CCOc1ccc(F)cc1,-0.37%
12,Cc1cccc(NC(=O)Cc2ccc(Br)cc2)n1,2.04%
13,CN(CC(=O)Nc1cccc2c1CCCC2)S(=O)(=O)c1ccc(Cl)cc1,-0.65%
14,Cc1cc(C)cc(N)c1,14.8%
15,C=CCn1c(C(C)NC(=O)CC)nc2ccccc21 (stereo unspecified),18%
16,CN(C)CCn1c2c(c(SCC(=O)NCc3ccccc3)nc1=O)CCC2,-0.58%
17,COc1cccc(C(CC(=O)NCCN2CCOCC2)NS(=O)(=O)c2ccc(C)cc2)c1OC (stereo unspecified),4.11%
18,CC1CCN(C(=O)c2ccc3c(=O)n4c(nc3c2)CCCCC4)CC1,-4.92%
19,FC(F)(F)C1CCCN(c2nsc3ccccc23)C1 (stereo unspecified),11.2%
20,COc1ccccc1CN1CCCC(N2CCN(c3ccc(F)cc3)CC2)C1 (stereo unspecified),8.79%
21,COc1ccc(CNCCCn2cnc3c(OCc4ccccc4)ncnc32)cc1,11.7%
22,COc1ccc(CC(=O)OC(C)C(=O)Nc2ccc(S(N)(=O)=O)cc2)cc1 (stereo unspecified),6.12%
